Drawing on ChEMBL document CHEMBL2218924, “A broad activity screen in support of a chemogenomic map for kinase signalling research and drug discovery” (Biochem J, 2013), this text covers residual activity for three compounds.

For orientation: residual activity means the signal under treatment as a percentage of the control signal.

Assay [1] concerns the target Death-associated protein kinase 1 (Homo sapiens) (UniProt P53355). Conditions: at 10 µM.
For assay [2], the target named is Death-associated protein kinase 2 (Homo sapiens) (UniProt Q9UIK4). Conditions: at 1 µM.
In assay [3] the target is T1, Serine/threonine-protein kinase DCLK2 (Homo sapiens) (UniProt Q8N568).
T1 sequence (whole entry): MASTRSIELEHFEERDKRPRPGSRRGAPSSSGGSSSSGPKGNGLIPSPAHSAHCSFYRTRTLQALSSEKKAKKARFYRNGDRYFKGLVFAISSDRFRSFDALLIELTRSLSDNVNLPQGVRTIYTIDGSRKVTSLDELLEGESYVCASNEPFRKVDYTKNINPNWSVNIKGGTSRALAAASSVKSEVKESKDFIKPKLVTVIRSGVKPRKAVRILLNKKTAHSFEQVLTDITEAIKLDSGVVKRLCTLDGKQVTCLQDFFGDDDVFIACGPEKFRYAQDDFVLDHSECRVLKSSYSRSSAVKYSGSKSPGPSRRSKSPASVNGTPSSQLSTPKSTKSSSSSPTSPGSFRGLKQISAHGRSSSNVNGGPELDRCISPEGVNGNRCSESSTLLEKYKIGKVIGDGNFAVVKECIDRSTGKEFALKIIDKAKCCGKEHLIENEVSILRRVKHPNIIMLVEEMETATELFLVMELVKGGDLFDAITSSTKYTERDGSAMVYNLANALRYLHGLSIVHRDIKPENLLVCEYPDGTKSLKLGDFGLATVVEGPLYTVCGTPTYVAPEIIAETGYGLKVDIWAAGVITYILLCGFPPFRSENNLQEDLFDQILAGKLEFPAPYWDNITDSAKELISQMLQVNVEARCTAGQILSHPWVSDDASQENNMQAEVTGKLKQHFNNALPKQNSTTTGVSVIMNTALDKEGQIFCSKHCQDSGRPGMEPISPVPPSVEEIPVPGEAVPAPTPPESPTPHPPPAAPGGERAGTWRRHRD
Conditions: at 1 µM.

Assay [4] concerns the target T1, Serine/threonine-protein kinase DCLK2 (Homo sapiens). Conditions: at 10 µM.
Assay [5] deals with T2, Discoidin domain-containing receptor 2 (Homo sapiens) (UniProt Q16832).
T2 sequence (whole entry): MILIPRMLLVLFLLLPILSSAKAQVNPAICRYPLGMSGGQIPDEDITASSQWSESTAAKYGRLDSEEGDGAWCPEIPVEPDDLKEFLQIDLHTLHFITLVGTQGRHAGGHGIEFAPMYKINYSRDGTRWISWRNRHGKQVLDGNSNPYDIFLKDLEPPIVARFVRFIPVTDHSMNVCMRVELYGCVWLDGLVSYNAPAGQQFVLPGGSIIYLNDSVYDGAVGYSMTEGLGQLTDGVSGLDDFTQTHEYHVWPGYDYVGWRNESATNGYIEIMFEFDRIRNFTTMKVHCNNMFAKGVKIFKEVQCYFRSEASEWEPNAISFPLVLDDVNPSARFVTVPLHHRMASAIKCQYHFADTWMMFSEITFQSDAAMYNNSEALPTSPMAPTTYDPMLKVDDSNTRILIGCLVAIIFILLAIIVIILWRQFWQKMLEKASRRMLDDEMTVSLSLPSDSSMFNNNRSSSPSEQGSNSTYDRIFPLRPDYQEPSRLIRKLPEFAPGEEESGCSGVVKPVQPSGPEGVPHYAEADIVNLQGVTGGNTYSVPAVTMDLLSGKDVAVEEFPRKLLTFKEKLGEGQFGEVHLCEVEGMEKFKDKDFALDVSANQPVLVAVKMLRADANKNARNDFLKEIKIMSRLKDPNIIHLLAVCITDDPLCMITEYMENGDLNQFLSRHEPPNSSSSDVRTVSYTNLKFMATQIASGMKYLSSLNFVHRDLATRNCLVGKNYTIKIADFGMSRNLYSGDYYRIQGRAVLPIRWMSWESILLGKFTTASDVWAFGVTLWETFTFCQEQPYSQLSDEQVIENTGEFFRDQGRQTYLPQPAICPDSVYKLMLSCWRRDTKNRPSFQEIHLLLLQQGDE
The conditions noted are these: at 10 µM.

Assay [6] has as its target T3, Myotonin-protein kinase (Homo sapiens) (UniProt Q09013).
T3 sequence (whole entry): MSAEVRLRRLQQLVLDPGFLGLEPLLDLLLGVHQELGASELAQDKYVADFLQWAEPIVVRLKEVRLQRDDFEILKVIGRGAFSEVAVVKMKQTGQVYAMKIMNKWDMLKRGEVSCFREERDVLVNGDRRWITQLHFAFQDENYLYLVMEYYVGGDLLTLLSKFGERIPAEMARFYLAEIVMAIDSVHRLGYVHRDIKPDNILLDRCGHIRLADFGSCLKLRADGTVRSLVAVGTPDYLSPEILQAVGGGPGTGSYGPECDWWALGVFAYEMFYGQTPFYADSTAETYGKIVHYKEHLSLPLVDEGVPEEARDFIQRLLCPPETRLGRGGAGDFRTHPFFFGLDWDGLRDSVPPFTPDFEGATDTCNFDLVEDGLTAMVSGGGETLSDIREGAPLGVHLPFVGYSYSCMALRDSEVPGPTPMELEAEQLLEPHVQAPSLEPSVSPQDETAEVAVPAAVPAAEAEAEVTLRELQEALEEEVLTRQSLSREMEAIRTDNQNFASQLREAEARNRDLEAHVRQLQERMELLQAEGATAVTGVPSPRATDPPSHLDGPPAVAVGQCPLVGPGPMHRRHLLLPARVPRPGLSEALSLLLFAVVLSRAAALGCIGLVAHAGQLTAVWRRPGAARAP
The conditions noted are these: at 1 µM.

The target in assay [7] is T3, Myotonin-protein kinase (Homo sapiens). The conditions noted are these: at 10 µM.
For assay [8], the target named is T4, Serine/threonine-protein kinase 17A (Homo sapiens) (UniProt Q9UEE5).
T4 sequence (whole entry): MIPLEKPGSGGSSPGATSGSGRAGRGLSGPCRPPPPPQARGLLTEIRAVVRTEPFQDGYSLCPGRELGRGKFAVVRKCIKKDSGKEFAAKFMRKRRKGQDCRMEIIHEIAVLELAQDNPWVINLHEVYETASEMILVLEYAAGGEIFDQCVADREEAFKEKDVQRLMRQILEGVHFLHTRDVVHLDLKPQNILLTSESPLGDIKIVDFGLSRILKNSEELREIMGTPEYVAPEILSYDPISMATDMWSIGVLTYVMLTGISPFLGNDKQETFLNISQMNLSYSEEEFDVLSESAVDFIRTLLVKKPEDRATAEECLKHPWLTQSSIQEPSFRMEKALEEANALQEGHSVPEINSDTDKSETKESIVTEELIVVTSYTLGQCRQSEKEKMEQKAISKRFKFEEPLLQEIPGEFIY
The conditions noted are these: at 1 µM.

The target in assay [9] is T4, Serine/threonine-protein kinase 17A (Homo sapiens). The conditions noted are these: at 10 µM.
Assay [10] deals with T5, Dual specificity tyrosine-phosphorylation-regulated kinase 2 (Homo sapiens) (UniProt Q92630).
T5 sequence (whole entry): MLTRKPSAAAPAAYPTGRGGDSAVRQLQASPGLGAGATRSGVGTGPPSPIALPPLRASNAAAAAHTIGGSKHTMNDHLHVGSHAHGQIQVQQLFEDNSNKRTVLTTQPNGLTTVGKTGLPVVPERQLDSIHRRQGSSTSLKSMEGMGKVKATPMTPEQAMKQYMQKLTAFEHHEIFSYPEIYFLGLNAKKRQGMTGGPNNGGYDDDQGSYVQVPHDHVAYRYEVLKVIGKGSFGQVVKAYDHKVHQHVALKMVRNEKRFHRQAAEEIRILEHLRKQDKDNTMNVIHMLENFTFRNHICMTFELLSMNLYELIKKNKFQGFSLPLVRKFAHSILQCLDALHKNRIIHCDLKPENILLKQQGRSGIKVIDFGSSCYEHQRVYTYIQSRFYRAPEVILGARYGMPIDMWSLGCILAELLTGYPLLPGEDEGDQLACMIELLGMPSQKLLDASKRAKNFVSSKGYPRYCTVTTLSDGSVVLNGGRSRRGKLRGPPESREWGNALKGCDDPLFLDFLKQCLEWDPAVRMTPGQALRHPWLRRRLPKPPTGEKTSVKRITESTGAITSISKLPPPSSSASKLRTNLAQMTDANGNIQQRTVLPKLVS
Conditions: at 1 µM.

Assay [11] concerns the target T5, Dual specificity tyrosine-phosphorylation-regulated kinase 2 (Homo sapiens). Conditions: at 10 µM.
In assay [12] the target is T6, Ephrin type-A receptor 1 (Homo sapiens) (UniProt P21709).
T6 sequence (whole entry): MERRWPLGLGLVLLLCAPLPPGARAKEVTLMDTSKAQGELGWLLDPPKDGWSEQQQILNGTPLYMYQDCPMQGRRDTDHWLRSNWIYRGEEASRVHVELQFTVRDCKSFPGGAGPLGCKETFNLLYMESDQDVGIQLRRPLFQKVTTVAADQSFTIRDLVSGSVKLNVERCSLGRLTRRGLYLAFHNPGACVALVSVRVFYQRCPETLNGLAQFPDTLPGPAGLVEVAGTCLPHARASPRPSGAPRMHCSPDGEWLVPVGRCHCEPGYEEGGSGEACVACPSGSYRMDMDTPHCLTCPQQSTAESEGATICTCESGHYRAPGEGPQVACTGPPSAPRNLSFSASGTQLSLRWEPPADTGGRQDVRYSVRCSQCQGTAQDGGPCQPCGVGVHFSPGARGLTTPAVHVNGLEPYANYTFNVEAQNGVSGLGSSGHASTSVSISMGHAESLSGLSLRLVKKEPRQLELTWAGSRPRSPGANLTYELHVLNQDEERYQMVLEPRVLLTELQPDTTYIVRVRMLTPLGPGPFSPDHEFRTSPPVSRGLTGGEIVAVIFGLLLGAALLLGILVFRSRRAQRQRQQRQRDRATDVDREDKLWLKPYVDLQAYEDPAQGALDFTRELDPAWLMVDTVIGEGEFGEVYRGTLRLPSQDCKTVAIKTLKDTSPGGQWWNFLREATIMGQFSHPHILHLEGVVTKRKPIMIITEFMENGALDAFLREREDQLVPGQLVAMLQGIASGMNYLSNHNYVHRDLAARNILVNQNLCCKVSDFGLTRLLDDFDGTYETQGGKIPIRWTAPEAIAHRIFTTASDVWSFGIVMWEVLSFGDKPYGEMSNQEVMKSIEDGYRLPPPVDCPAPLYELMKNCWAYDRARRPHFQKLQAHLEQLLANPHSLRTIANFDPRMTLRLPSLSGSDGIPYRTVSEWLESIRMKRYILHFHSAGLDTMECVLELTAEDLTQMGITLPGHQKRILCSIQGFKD
The conditions noted are these: at 1 µM.

Assay [13] has as its target T6, Ephrin type-A receptor 1 (Homo sapiens). Conditions: at 10 µM.
In assay [14] the target is Ephrin type-A receptor 2 (Homo sapiens) (UniProt P29317). The conditions noted are these: at 1 µM.
For assay [15] the target is unchanged. Conditions: at 10 µM.
Assay [16] deals with T7, Ephrin type-A receptor 3 (Homo sapiens) (UniProt P29320).
T7 sequence (whole entry): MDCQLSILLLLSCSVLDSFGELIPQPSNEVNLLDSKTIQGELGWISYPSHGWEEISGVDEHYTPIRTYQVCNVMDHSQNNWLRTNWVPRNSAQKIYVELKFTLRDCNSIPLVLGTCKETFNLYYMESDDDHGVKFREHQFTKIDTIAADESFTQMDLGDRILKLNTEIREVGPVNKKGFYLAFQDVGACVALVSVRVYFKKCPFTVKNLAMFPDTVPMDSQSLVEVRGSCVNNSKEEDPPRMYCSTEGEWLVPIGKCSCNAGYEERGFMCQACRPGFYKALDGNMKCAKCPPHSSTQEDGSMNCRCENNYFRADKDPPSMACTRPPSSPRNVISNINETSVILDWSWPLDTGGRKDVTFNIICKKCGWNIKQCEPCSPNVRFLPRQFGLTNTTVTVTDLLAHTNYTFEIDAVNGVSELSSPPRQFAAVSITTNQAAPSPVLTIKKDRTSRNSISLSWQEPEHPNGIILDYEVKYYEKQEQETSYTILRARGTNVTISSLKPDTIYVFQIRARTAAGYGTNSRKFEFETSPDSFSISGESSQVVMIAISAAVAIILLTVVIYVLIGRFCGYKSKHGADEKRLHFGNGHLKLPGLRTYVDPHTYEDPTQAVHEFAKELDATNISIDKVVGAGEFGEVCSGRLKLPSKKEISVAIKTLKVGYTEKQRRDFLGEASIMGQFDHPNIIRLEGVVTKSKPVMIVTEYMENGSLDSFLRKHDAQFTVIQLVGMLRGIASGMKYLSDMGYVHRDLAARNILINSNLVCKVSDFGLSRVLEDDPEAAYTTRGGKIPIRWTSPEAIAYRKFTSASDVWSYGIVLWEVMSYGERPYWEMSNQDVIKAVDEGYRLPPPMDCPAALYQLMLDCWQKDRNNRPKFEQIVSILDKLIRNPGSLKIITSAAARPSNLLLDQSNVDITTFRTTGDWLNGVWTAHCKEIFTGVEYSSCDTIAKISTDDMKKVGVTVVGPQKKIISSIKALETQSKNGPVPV
The conditions noted are these: at 1 µM.

For assay [17], the target named is T2, Discoidin domain-containing receptor 2 (Homo sapiens). The conditions noted are these: at 1 µM.
For assay [18], the target named is Death-associated protein kinase 2 (Homo sapiens) (UniProt Q9UIK4). The conditions noted are these: at 10 µM.

Sequence of Death-associated protein kinase 2 (Homo sapiens) (Q9UIK4 whole entry, looked up): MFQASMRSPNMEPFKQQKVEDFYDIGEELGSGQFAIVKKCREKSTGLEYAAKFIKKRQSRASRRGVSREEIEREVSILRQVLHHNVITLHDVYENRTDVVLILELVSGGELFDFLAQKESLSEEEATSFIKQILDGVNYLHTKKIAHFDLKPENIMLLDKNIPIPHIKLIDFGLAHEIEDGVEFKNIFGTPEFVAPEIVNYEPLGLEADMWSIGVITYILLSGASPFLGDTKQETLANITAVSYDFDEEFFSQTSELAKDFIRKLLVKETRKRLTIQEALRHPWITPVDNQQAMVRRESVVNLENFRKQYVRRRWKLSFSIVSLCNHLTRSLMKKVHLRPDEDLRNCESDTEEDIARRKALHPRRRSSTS
Sequence of Ephrin type-A receptor 2 (Homo sapiens) (P29317 whole entry): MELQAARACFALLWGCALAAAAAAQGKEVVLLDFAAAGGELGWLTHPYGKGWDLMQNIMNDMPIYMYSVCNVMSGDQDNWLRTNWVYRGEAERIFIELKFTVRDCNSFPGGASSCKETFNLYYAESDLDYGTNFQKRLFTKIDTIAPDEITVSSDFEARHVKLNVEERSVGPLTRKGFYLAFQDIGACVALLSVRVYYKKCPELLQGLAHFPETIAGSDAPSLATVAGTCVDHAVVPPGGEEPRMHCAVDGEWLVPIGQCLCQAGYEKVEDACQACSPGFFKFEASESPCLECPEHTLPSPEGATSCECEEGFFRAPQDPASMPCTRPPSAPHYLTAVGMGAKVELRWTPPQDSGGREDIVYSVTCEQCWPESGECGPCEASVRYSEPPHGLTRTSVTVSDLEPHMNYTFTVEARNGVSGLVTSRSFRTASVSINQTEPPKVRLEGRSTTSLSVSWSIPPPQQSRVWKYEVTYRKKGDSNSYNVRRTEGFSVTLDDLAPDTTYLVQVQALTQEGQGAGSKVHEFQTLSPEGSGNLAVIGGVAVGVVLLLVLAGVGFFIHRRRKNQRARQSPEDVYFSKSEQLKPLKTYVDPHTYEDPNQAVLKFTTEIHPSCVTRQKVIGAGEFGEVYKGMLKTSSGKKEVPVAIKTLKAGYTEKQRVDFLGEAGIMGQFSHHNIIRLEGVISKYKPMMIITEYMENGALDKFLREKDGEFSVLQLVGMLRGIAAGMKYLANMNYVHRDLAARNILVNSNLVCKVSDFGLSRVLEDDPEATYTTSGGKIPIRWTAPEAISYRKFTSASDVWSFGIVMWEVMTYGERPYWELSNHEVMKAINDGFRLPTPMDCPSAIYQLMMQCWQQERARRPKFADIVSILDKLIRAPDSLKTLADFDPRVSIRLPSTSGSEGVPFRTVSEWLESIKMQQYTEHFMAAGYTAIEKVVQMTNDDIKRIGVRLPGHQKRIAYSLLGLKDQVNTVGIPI
Sequence of Death-associated protein kinase 1 (Homo sapiens) (P53355 whole entry, looked up): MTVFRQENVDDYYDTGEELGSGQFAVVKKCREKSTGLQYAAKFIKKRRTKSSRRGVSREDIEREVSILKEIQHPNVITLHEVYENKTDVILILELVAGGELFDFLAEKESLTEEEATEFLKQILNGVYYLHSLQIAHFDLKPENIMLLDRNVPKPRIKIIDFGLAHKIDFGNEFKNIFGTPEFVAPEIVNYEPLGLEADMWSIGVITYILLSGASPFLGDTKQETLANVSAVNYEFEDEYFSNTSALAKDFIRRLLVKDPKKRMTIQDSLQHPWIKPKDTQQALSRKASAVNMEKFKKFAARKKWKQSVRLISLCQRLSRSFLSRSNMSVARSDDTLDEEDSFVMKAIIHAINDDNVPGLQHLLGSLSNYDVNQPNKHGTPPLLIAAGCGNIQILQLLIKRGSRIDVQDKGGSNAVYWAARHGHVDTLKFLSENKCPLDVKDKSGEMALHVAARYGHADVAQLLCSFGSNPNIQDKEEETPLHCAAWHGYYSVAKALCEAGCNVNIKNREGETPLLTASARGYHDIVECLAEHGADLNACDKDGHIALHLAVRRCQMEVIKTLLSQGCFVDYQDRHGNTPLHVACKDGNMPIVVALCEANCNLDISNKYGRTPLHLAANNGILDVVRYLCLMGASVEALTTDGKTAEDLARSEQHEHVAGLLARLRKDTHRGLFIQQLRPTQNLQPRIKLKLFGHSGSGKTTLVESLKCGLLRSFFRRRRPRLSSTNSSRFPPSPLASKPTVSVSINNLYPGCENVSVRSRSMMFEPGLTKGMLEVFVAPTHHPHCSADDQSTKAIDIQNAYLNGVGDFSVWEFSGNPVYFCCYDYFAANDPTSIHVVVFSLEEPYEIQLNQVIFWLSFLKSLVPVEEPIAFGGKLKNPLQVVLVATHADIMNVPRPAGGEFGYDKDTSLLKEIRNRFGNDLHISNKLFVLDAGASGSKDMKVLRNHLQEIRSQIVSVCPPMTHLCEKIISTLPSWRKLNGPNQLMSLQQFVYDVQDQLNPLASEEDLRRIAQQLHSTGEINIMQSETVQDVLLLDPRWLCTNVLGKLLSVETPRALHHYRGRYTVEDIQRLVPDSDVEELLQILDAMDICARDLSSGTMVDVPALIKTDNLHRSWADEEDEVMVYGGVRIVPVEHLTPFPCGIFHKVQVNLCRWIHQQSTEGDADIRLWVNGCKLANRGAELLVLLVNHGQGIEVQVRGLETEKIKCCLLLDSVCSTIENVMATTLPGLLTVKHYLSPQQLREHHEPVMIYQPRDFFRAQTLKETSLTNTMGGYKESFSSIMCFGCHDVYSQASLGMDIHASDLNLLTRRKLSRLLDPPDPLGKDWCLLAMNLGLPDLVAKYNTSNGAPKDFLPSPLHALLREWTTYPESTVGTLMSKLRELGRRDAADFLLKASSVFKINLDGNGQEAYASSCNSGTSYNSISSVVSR

Take `c1ccc2c(-c3ccncc3)c[nH]c2c1`: the residual activity in [1] came to 91%; in [2] it was 100%; in assay [3] it was 75%; in [4], 98%; in assay [5] it was 97%; in assay [6] it was 147%. The residual activity in assay [7] worked out at 132%; in assay [8] it was 102%; in assay [9] it was 60%; in assay [10] it was 77%; in assay [11], 21%; in [12], 87%. The residual activity in assay [13] is 69%; in assay [14] it was 104%; in assay [15], 92%; in assay [16], 106%.
As to `Cc1cncc2cccc(S(=O)(=O)N3CCCN(C(=O)CN)C[C@H]3C)c12`, the residual activity is 85% in assay [1]; 90% in [2]; 66% in [3]; 35% in assay [4]; 126% in assay [17]; 94% in assay [5]. Moreover, the residual activity in assay [10] was determined as 91%; in assay [11], 94%; in assay [12] it was 54%; in [13], 7%; in [14] it was 92%; in assay [15], 56%. Further, the residual activity in assay [16] is 96%.
For the compound `N#CC(C#N)=C(N)/C(C#N)=C/c1ccc(O)cc1`, the residual activity in assay [1] is 92%; in assay [2] it was 99%; in assay [18] it was 97%; in assay [3], 94%; in assay [4] it was 47%; in assay [17], 116%. Further, the residual activity in [5] was 97%; in assay [7], 148%; in [8] it was 91%; in assay [10], 85%; in assay [11], 93%.
